Potency data for eight compounds are collected here from PubChem BioAssay (Tox21).

The structures appear in SMILES notation. Unmarked numbers belong to inactive results. Records with an inconclusive call do not appear. Calls of active or inactive are those of the source. Unless noted, calls follow the shape of the full dose curve. Bridge positions count the residues as written; N and C are the ends. Square brackets hold non-standard residues; d marks the D form. Peptide text beside a SMILES is read from it. hArg = N=C(N)NCCCC[C@H](N)C(=O)O; Mpa = O=C(O)CCS

Experiment [1] can be described thus: Nuclear factor erythroid 2-related factor 2/antioxidant responsive element (Nrf2/ARE) small molecule agonists: qHTS cell viability counter screen in human keratinocytes (AID 1919968; active = well fitted curve in the direction sought with a large enough effect in the repeat runs; an effect the other way counts as inactive or inconclusive; also: nearly all actives have a fitted effect of over 55% in size; also: potency is read from the fitted curve at half-maximal effect). A digest of the protocol:
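KeratinoSens cells (HaCaT keratinocytes stably carrying an ARE-luciferase reporter) were seeded at 1,500 cells/well and rested 5 h at 37 C/5% CO2. They were then exposed to compounds in DMSO for 23 h. Viability was read by CellTiter-Fluor fluorescence after 1 h.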
(qHTS replaces the single test concentration by a dilution series.)

The nature of experiment [2]: Nuclear factor erythroid 2-related factor 2/antioxidant responsive element (Nrf2/ARE) small molecule agonists: luciferase reporter gene qHTS assay in human keratinocytes (AID 1919969). Also: nearly all actives have a fitted effect of over 35% in size. Also: potency is read from the fitted curve at half-maximal effect. A general note: A reporter such as luciferase makes a cellular process visible.
Experiment [3] concerns the target Gonadotropin-releasing hormone receptor (Homo sapiens) (UniProt P30968). Put plainly: Human gonadotropin-releasing hormone receptor (GnRHR) small molecule agonists, calcium flux assay in GnRHR-HEK293 cells (AID 1920063). Also: nearly all actives have a fitted effect of over 35% in size. The procedure, abridged:
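HEK293 cells stably expressing human GnRHR were plated 18 h at 37 °C, loaded with calcium dye 1 h at 37 °C, then given compound in agonist mode; fluorescence (Ex/Em 480/540) read kinetically for 3 min at 1 s intervals.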
In general terms: A change in cytosolic calcium serves as a functional read-out for many receptors and channels.

The target in experiment [4] is KiSS-1 receptor (Homo sapiens) (UniProt Q969F8). Put plainly: Human kisspeptin (KISS1R) small molecule agonists, calcium flux assay in KISS1R-HEK293 cells (AID 1920064; active = well fitted curve in the direction sought with a large enough effect in the repeat runs; an effect the other way counts as inactive or inconclusive). The procedure, abridged: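 HEK293 cells stably expressing human KISS1R were plated 18 h at 37 °C, loaded with calcium dye for 1 h at 37 °C, then given compound by pin tool. Fluorescence (Ex/Em 480/540) was read kinetically for 3 min.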
Sequence of KiSS-1 receptor (Homo sapiens) (Q969F8 whole entry, looked up): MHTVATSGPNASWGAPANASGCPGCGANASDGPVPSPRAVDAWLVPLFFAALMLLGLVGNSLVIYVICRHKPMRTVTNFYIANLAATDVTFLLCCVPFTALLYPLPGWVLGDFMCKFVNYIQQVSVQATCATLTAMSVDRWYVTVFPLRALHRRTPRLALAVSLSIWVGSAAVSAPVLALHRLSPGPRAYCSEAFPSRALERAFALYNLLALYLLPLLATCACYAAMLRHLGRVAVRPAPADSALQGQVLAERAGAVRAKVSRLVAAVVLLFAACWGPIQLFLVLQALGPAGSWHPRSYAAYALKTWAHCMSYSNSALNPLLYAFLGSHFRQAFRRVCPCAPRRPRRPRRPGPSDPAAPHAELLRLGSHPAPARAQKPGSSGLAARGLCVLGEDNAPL

The nature of experiment [5]: G protein-coupled receptor (GPCR) small molecule agonists, calcium flux assay: HEK293 wild type cell line counter screen (AID 1920065). A digest of the protocol:
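Cells were plated and cultured 18 h at 37 C/5% CO2, then loaded with calcium dye for 1 h at 37 C. Compounds in DMSO were pin-transferred in agonist mode, and fluorescence (Ex/Em 480/540) was read kinetically for 3 min at 1 s intervals.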

A short description of experiment [6]: p53 small molecule agonists, cell-based qHTS assay with human liver microsomes: qHTS cell viability counter screen (AID 1963579). Also: nearly all actives have a fitted effect of over 45% in size. A digest of the protocol: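 Metabolically activated exposure: compounds, human liver microsomes and NADPH (0.5 mg/mL final apiece) were added to p53RE-bla cells seeded 5 h earlier, left 16 h at 37 C, and then assessed for viability by CellTiter-Glo luminescence.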

The nature of experiment [7]: p53 small molecule agonists, cell-based qHTS assay (AID 1963582; active = well fitted activation curve with a large enough effect in the signal ratio in the repeat runs, not every such curve was filed as active; the % refers to the signal ratio). The procedure, abridged: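 p53RE-bla beta-lactamase reporter cells rested 5 h at 37 C/5% CO2, then received compounds in DMSO by pin transfer and were incubated 16 h at 37 C. LiveBLAzer B/G FRET substrate was loaded for 2 h at room temperature before fluorescence reading.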
In experiment [8] the target is 5-hydroxytryptamine receptor 2A (Homo sapiens) (UniProt P28223). Put plainly: 5-hydroxytryptamine receptor 2A (HTR2A) small molecule antagonists, cell-based qHTS assay (AID 1963586). Also: nearly all actives have a fitted effect of over 45% in size. The procedure, abridged: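 Antagonist-mode intracellular calcium assay: DOI (4 nM) added after 5 min compound pre-incubation at room temperature to dye-loaded HTR2A-CHO cells. Fluorescence followed for 3 min, sampled every second.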
Sequence of 5-hydroxytryptamine receptor 2A (Homo sapiens) (P28223 whole entry, looked up): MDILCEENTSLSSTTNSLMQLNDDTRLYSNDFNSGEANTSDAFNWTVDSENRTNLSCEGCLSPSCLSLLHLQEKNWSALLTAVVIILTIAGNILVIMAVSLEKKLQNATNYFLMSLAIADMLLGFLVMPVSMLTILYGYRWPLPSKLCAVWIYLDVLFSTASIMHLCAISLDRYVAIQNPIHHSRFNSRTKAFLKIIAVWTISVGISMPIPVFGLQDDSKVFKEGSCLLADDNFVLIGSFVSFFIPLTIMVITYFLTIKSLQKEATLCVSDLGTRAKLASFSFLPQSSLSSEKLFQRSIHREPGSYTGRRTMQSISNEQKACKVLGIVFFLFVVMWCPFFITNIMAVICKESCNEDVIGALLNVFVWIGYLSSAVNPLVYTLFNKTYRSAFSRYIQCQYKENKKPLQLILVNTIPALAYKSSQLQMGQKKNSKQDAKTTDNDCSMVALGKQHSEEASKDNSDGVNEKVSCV

In experiment [9] the target is Muscarinic acetylcholine receptor M1 (Homo sapiens) (UniProt P11229). Put plainly: Cholinergic receptor muscarinic 1 (CHRM1) small molecule antagonists, cell-based qHTS assay (AID 1963588). Also: nearly all actives have a fitted effect of over 40% in size. The procedure, abridged:
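CHRM1-CHO calcium-flux assay, antagonist mode. Cells were seeded 18 h, dye-loaded 1 h at 37 C and given compound for 5 min at RT, then acetylcholine was added at 50nM. FDSS fluorescence was read 3 min; 15 concentrations, three runs.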

Experiment [10] has the same target. Put plainly: Cholinergic receptor muscarinic 1 (CHRM1) small molecule agonists, cell-based qHTS assay (AID 1963589). Also: nearly all actives have a fitted effect of over 35% in size. The procedure, abridged: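 CHO cells stably expressing human CHRM1, seeded 18 h at 37 C/5% CO2, dye-loaded 1 h at 37 C, then given compound in agonist mode; intracellular calcium fluorescence read kinetically at 1 s intervals. Fifteen concentrations, three independent runs.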

Experiment [11] is described as follows: cAMP Responsive Elements (CRE) small molecule agonists, cell-based qHTS assay (AID 1963590). A digest of the protocol: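 CRE-bla HEK 293T cells in DMEM with 10% dialyzed FBS, NEAA, pyruvate and 25 mM HEPES were plated 18 h at 37 C/5% CO2, then exposed to compounds in DMSO for 3 h before LiveBLAzer B/G FRET substrate addition.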
A short description of experiment [12]: cAMP Responsive Elements (CRE) small molecule antagonists, cell-based qHTS assay (AID 1963591; active = well fitted inhibition curve with a large enough effect in the signal ratio in the repeat runs, not every such curve was filed as active; the % refers to the signal ratio). A digest of the protocol:
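CRE-bla HEK293T cells were plated 18 h at 37 °C/5% CO2, pinned with compound in DMSO, then stimulated with NKH477 at 0.25 uM final for 3 h. LiveBLAzer B/G FRET substrate was added and plates incubated 2 h at room temperature.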

Experiment [13] deals with Beta-2 adrenergic receptor (Homo sapiens) (UniProt P07550). Put plainly: Adrenergic beta2 receptor (ADRB2) small molecule antagonists, cell-based qHTS assay (AID 1963592). Also: series mostly up to about 92 µM; nearly all actives have a fitted effect of over 50% in size. The procedure, abridged:
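Cells (CHO, stable ADRB2 overexpression) incubated 18-20hr at 37C; compounds added from DMSO; agonist mix (1nM isoproterenol, 100uM IBMX, 25uM Ro-20-1724) added; 0.5hr RT; d2-cAMP and anti-cAMP-cryptate added; 1hr RT; 665/615 nm read.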

Experiment [14] has the same target. Put plainly: Adrenergic beta2 receptor (ADRB2) small molecule agonists, cell-based qHTS assay (AID 1963593).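 Also: CHO cells stably overexpressing human ADRB2.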 The procedure, abridged: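 CHO cells stably over-expressing ADRB2 were plated overnight at 37C, then dosed with compounds plus a stimulation mix containing 100uM IBMX and 25uM Ro-20-1724 for 0.5hr at room temperature. cAMP was measured by HTRF competition, 1hr.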

Experiment [15] addresses D(2) dopamine receptor (Homo sapiens) (UniProt P14416). Put plainly: Dopamine D2 receptor (DRD2) small molecule agonists, cell-based qHTS assay (AID 1963594). Also: nearly all actives have a fitted effect of over 35% in size. The procedure, abridged: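 cAMP accumulation in DRD2-HEK293 cells measured by HTRF after 1 h detection; compounds added 10 min before NKH477 (200nM […]) forskolin-analogue stimulation, 30 min at room temperature, with Ro20-1724 present at 0.1 mM final.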

Experiment [16] has the same target. Put plainly: Dopamine D2 receptor (DRD2) small molecule antagonists, cell-based qHTS assay (AID 1963595; active = well fitted inhibition curve with a large enough effect in the signal ratio in the repeat runs, with a control signal flat; the % refers to the signal ratio). A digest of the protocol: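 Antagonism was scored as restored cAMP in HEK293-DRD2 cells. These cells were stimulated with 200 nM NKH477 and 12 nM quinpirole for 30 min at room temperature, in the presence of 0.1 mM Ro20-1724.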
Experiment [17] in a line: p53 small molecule agonists, cell-based qHTS assay: qHTS cell viability counter screen (AID 1963581). Also: nearly all actives have a fitted effect of over 45% in size. The procedure, abridged:
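p53RE-bla HCT-116 cells were exposed to compounds for 16 h at 37 C; after the beta-lactamase FRET read in the same wells, CellTiter-Glo was added and luminescence (intracellular ATP) read after 30 min at room temperature.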

In experiment [18] the target is 5-hydroxytryptamine receptor 2A (Homo sapiens) (UniProt P28223). Put plainly: 5-hydroxytryptamine receptor 2A (HTR2A) small molecule agonists, cell-based qHTS assay (AID 1963587). Also: nearly all actives have a fitted effect of over 30% in size. Also: potency is read from the fitted curve at half-maximal effect. A digest of the protocol:
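Kinetic calcium-flux fluorescence (2 min, 1 sec intervals) after compound addition in agonist mode. HTR2A-CHO cells were cultured 18 h, then dye-loaded 1 h at 37 C.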

Experiment [19] can be described thus: p53 small molecule agonists, cell-based qHTS assay with rat liver microsomes: qHTS cell viability counter screen (AID 1963580). Also: nearly all actives have a fitted effect of over 45% in size. A digest of the protocol:
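HCT-116 p53RE-bla, 4,000 cells/well, 5 h pre-incubation; cpd + rat liver microsomes 0.5 mg/mL + NADPH 0.5 mg/mL (final); 16 h, 37 C; CellTiter-Glo, 30 min RT; luminescence.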

A short description of experiment [20]: p53 small molecule agonists, cell-based qHTS assay with rat liver microsomes (AID 1963578). The procedure, abridged:
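Agonist mode in p53RE-bla reporter cells, with compounds co-incubated 16 h at 37 C alongside 0.5 mg/mL rat liver microsomes and 0.5 mg/mL NADPH (final), followed by a 2 h LiveBLAzer detection step.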

Sequence of Gonadotropin-releasing hormone receptor (Homo sapiens) (P30968 whole entry, looked up): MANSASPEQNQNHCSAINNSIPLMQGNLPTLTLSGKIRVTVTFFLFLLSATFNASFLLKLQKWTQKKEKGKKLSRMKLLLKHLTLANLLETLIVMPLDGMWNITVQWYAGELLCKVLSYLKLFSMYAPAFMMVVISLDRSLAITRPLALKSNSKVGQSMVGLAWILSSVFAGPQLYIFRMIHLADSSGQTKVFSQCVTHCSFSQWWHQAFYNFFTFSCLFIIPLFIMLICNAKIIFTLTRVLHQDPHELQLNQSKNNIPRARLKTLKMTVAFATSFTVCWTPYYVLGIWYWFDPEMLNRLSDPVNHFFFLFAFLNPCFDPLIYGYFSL
Sequence of Beta-2 adrenergic receptor (Homo sapiens) (P07550 whole entry, looked up): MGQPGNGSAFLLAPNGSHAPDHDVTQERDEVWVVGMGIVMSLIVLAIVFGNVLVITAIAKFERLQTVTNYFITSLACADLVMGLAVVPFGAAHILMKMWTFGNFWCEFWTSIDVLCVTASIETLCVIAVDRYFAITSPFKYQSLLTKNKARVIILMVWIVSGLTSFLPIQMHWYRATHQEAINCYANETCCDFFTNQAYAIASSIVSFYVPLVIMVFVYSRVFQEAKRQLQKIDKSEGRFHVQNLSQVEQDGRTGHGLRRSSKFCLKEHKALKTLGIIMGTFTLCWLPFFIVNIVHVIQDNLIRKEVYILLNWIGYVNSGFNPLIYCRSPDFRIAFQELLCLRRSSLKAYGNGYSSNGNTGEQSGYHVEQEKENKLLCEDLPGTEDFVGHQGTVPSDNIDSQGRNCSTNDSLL
Sequence of D(2) dopamine receptor (Homo sapiens) (P14416 whole entry, looked up): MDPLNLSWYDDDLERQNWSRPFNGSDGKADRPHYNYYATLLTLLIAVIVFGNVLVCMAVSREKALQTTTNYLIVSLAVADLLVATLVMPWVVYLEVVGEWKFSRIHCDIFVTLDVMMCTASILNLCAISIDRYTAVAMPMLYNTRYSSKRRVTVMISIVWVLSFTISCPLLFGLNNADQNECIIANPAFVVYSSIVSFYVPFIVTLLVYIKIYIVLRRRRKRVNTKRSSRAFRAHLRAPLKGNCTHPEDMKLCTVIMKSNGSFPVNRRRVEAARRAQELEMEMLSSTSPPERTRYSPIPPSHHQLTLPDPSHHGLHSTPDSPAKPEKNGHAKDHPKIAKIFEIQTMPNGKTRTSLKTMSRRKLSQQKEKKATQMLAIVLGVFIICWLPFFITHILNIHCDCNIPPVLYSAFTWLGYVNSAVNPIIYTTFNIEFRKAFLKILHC
Sequence of Muscarinic acetylcholine receptor M1 (Homo sapiens) (P11229 whole entry, looked up): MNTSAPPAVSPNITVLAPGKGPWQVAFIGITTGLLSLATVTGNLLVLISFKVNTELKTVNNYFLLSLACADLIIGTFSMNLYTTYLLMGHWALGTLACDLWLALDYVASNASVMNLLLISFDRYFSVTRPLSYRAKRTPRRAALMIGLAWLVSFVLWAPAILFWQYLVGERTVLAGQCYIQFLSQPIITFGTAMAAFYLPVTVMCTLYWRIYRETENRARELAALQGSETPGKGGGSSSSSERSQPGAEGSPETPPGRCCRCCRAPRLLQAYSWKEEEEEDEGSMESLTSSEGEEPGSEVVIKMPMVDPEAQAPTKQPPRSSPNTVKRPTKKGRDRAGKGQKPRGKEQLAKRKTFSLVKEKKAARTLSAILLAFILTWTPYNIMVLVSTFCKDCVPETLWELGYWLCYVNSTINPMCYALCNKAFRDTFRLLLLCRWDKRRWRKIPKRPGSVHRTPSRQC

For `COc1ccc(NC(=O)CC(C)=O)cc1`, the Potency result in [1], in experiment [2], in experiment [3], in [4], in [5] and in experiment [6] was “inactive” throughout. Moreover, the Potency entry in experiment [7], in experiment [8], in experiment [9], in [10], in experiment [11] and in experiment [12] was “inactive” throughout. Moreover, the Potency entry in experiment [13], in [14], in experiment [15] and in [16] was “inactive” in each case.

As for `CCO[Si](CC(C)C)(OCC)OCC`, the Potency entry in experiment [1], in experiment [2], in experiment [3], in experiment [4], in [5] and in [6] was “inactive” throughout. In addition, the Potency result in [17], in experiment [8], in experiment [18], in experiment [9], in [10] and in experiment [11] was “inactive” each time. For the same compound, the Potency result in experiment [12] and in [15] was “inactive” in each case.

Regarding `CCOc1ccc(O)cc1`, the Potency entry in [1], in experiment [2], in experiment [3], in [4], in [5] and in experiment [6] was “inactive” throughout. The Potency result in experiment [19], in experiment [7], in [8], in experiment [18], in experiment [9] and in experiment [10] was “inactive” throughout. Moreover, the Potency entry in experiment [11], in experiment [12] and in [13] was “inactive” each time.

Take `Cc1coc2ccccc2c1=O`: the Potency result in experiment [1], in [2], in experiment [3], in [4], in experiment [5] and in experiment [20] was “inactive” in each case. Besides, the Potency entry in experiment [6], in experiment [19], in experiment [17], in experiment [7], in experiment [8] and in [18] was “inactive” each time. Moreover, the Potency result in experiment [9], in experiment [10], in [11], in experiment [12], in experiment [13] and in [14] was “inactive” throughout. The Potency result in [15] and in experiment [16] was “inactive” throughout.

Regarding `NC(=O)[C@@H]1CSSCCC(=O)N[C@@H](CCCCN=C(N)N)C(=O)NCC(=O)N[C@@H](CC(=O)O)C(=O)N[C@@H](Cc2c[nH]c3ccccc23)C(=O)N2CCC[C@H]2C(=O)N1` ([Mpa][hArg]GDWPC-NH2; disulfide 1-7), the Potency entry in [1], in experiment [2], in [3], in experiment [4], in [5] and in [6] was “inactive” each time. Besides, the Potency result in [19], in experiment [17], in [7], in [11], in [12] and in [13] was “inactive” throughout. Further, the Potency entry in experiment [14], in experiment [15] and in [16] was “inactive” in each case.

`Nc1ccc(N)c2ccccc12`: the figures for the Potency in experiment [1], in experiment [2] and in [18] were 27.3 µM (active), 7.69 µM (active) and 7.75 µM (active), respectively. Further, the Potency entry in experiment [3], in experiment [4], in experiment [5], in experiment [20], in [7] and in experiment [9] was “inactive” each time. For the same compound, the Potency result in experiment [11] and in experiment [12] was “inactive” each time.

For `CCC[Si](OC)(OC)OC`, the Potency entry in experiment [1], in experiment [2], in experiment [3], in experiment [4], in experiment [5] and in [20] was “inactive” throughout. The Potency result in [6], in experiment [19], in experiment [17], in experiment [7], in experiment [8] and in [18] was “inactive” in each case. The Potency result in [9], in [10], in experiment [11], in experiment [12], in experiment [13] and in [14] was “inactive” in each case. The Potency entry in [15] and in [16] was “inactive” throughout.

Take `CC[N+](C)(CC)CC`: the Potency entry in experiment [1], in [2], in [3], in [4], in experiment [5] and in experiment [6] was “inactive” in each case. Further, the Potency result in experiment [19], in experiment [17], in experiment [7], in experiment [8], in [18] and in experiment [9] was “inactive” throughout. The Potency result in experiment [10], in experiment [12] and in experiment [15] was “inactive” in each case.
